{"source": "PubChem BioAssay (Tox21)", "note": "Values joined by “and” are separate entries in the source; they are usually repeats but may differ in a detail not shown here. Identical values can stand only once. Results filed as inconclusive are left out. Where a call stands in place of a potency, no number is given. Active and inactive are the calls of the source. Calls follow the shape of the dose curve; as a rule, active = well fitted curve in the direction sought with a large enough effect in the repeat runs; inconclusive = weak or mixed curves; inactive = no such curve, though single readings can be large; an effect the other way counts as inactive or inconclusive."}
{"molecular_target": "Androgen receptor (Homo sapiens) (UniProt P10275)", "sequence (P10275 whole entry, looked up)": "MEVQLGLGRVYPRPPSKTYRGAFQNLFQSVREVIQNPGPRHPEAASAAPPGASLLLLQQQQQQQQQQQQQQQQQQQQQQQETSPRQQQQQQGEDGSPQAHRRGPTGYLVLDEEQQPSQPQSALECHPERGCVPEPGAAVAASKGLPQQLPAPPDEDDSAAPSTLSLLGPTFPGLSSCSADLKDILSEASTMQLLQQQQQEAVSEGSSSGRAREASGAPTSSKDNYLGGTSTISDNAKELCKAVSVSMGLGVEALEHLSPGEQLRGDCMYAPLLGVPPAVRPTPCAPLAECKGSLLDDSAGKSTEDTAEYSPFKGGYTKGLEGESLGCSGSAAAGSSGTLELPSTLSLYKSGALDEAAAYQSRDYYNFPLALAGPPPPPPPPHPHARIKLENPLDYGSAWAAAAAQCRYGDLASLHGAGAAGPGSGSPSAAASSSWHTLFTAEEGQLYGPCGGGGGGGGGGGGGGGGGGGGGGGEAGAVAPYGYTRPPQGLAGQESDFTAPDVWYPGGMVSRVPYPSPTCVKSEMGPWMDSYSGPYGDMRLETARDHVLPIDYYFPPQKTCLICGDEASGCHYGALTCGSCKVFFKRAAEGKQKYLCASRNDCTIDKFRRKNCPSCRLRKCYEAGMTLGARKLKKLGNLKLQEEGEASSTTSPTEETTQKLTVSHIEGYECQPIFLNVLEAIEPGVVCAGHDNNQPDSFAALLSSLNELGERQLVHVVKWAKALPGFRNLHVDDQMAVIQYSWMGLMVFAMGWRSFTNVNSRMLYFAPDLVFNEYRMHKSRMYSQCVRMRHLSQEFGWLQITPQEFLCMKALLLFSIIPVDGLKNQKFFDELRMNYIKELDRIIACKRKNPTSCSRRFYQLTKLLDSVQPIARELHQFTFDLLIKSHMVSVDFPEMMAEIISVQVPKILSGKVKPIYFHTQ", "test": "qHTS assay to identify small molecule agonists of the androgen receptor (AR) signaling pathway using the MDA cell line (AID 743040; also: nearly all actives have a fitted effect of over 20% in size)", "conditions": "MDA-kb2 AR-luc cells, MMTV luciferase, 16 h; series mostly up to 70.3 µM", "in_short": "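Agonist activity is measured as luciferase luminescence in human MDA-kb2 cells whose MMTV reporter responds to both AR and GR. Compounds in DMSO incubate 16 h at 37C, 0% CO2, and ONE-Glo is read after 30 min.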"}
{"molecule": "CCN1CCN(c2cc(-c3ccc(F)cc3)c3c(n2)CCCCCC3)CC1", "Potency": "inactive"}
{"molecule": "NC(=O)C(=O)N/N=C/c1ccc([N+](=O)[O-])o1", "Potency": "inactive"}
{"molecule": "Cc1c(C(=O)O)cccc1[N+](=O)[O-]", "Potency": "inactive"}
{"molecule": "O=C1OC(OC(=O)c2cccnc2Nc2cccc(C(F)(F)F)c2)c2ccccc21", "note": "(stereo not drawn)", "Potency": "inactive"}
{"tested_on": "not listed separately", "test": "qHTS assay to identify small molecule antagonists of the androgen receptor (AR) signaling pathway using the MDA cell line - cell viability counter screen (AID 743041; also: nearly all actives have a fitted effect of over 45% in size; also: potency is read from the fitted curve at half-maximal effect)", "conditions": "MDA-kb2 viability, CellTiter-Fluor, 16 h, cells co-treated with R1881 androgen agonist; series mostly up to 70.3 µM", "in_short": "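qHTS viability read-out; MDA-kb2 AR-luc; R1881-stimulated; 16 h exposure at 37C, 0% CO2; CellTiter-Fluor, 30 min; fluorescence intensity.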"}
{"molecule": "Cc1oc(-c2ccccc2)nc1CCOc1ccc(C[C@H](Nc2ccccc2C(=O)c2ccccc2)C(=O)O)cc1", "Potency": "61.1 µM (active)"}
{"molecule": "CCN1CCN(c2cc(-c3ccc(F)cc3)c3c(n2)CCCCCC3)CC1", "Potency": "inactive"}
{"molecule": "CC(=O)Oc1ccc(C2(c3ccc(OC(C)=O)cc3)Oc3ccccc3NC2=O)cc1", "Potency": "inactive"}
{"molecule": "C=C(C)C(=O)OCCC[Si](Cl)(Cl)Cl", "Potency": "inactive"}
{"molecule": "CCN(CC)CCCN(c1ccccc1)C1Cc2ccccc2C1", "Potency": "11.9 µM (active)"}
{"molecule": "CN(C)c1ccc(N=Nc2ccccc2C(=O)O)cc1", "Potency": "inactive"}
{"molecule": "CCCCC(CC)COC(=O)c1ccc(O)cc1", "note": "(stereo not drawn)", "Potency": "inactive"}
{"molecule": "CCN(CC)CCNc1ccc(CO)c2sc3ccccc3c(=O)c12", "Potency": "26.6 µM (active)"}
{"molecule": "NC(=O)C(=O)N/N=C/c1ccc([N+](=O)[O-])o1", "Potency": "inactive"}
{"molecule": "C=C1C(C)(C)[C@@]2(Cl)C(Cl)[C@]1(Cl)C(Cl)(Cl)C2(Cl)Cl", "note": "(stereo partly drawn)", "Potency": "inactive"}
{"molecule": "c1cc(OCC2CO2)cc(OCC2CO2)c1", "note": "(stereo not drawn)", "Potency": "inactive"}
{"molecule": "O=C(Oc1ccccc1)c1cccc(C(=O)Oc2ccccc2)c1", "Potency": "inactive"}
{"molecule": "CC1CCCNC1", "note": "(stereo not drawn)", "Potency": "inactive"}
{"molecule": "CC(C)(C)C1=CC(=O)C=C(C(C)(C)C)C1=O", "Potency": "inactive"}
{"molecule": "Cc1c(C(=O)O)cccc1[N+](=O)[O-]", "Potency": "inactive"}
{"molecule": "C[C@@]12C(=O)OC(=O)[C@]1(C)C1CCC2O1", "Potency": "3.35 µM (active)"}
{"molecule": "COC(=O)CC(C)CCC=C(C)C", "note": "(stereo not drawn)", "Potency": "inactive"}
{"molecule": "NC(=O)c1ccccc1N", "Potency": "inactive"}
{"molecule": "C=CC(C)(CCC=C(C)C)OC(=O)/C=C/c1ccccc1", "note": "(stereo not drawn)", "Potency": "inactive"}
{"molecule": "O=C1c2c(O)ccc(O)c2C(=O)c2c(NCCNCCO)ccc(NCCNCCO)c21", "Potency": "9.43 µM (active)"}
{"molecule": "CCN=c1cc2oc3cc(NCC)c(C)cc3c(-c3ccccc3C(=O)OCC)c-2cc1C", "Potency": "683 nM (active) and 386 nM (active)"}
{"molecule": "C/C=C/C(=O)Oc1c(CCCCCC(C)C)cc([N+](=O)[O-])cc1[N+](=O)[O-]", "Potency": "7.7 µM (active)"}
{"molecule": "O=C(NO)c1ccccc1", "Potency": "inactive"}
{"molecule": "CN1[C@@H]2CC[C@@H]1CC(OC(=O)C(CO)c1ccccc1)C2", "note": "(stereo partly drawn)", "Potency": "inactive"}
{"molecule": "CCCCCCCC/C=C/CCCOC(C)=O", "Potency": "inactive"}
{"molecule": "CCO[Si](CCCSSSSCCC[Si](OCC)(OCC)OCC)(OCC)OCC", "Potency": "inactive"}
{"molecule": "O=C(O)CCCCCCC(=O)O", "Potency": "inactive"}
{"molecule": "O=C1OC(OC(=O)c2cccnc2Nc2cccc(C(F)(F)F)c2)c2ccccc21", "note": "(stereo not drawn)", "Potency": "inactive"}
{"molecule": "COc1cc(C(=O)NS(=O)(=O)c2ccccc2C)ccc1Cc1cn(C)c2ccc(NC(=O)OC3CCCC3)cc12", "Potency": "inactive"}
